A selection: hits, their analogues and other compounds. The true share with any hit is near 3.5%.
Anthrax LF inh2 = anthrax lethal factor protease inhibition; inhibition, % at 10 µM; multiplex microsphere protease cleavage assay, LF; 360,000 tested, 0.12% active; further: plate controls were buffer without enzyme for full effect and enzyme alone for no effect
Autofluor counter = flagged as autofluorescent in microsphere protease counterscreen; AID 624483; 360,000 tested, 3.1% active; compound autofluorescence counterscreen, microsphere flow cytometry; stronger effect = higher value; fluorescence intensity (no concentration beside the values); in the data active means fluorescence intensity above about 16000; inconclusive means no clear call, values can overlap the other calls
BoNT-A LC inh2 = inhibitors of Botulinum neurotoxin A light chain protease; multiplex microsphere protease substrate cleavage, flow cytometry; inhibition, % at 10 µM; 360,000 tested, 0.17% active; AID 588499; further: plate controls were buffer without enzyme for full effect and enzyme alone for no effect
BoNT F protease = inhibitors of Botulinum neurotoxin F light chain protease. Multiplex microsphere protease cleavage assay, flow cytometry. 360,000 tested, 0.22% active. inhibition, % at 10 µM; in the data active means inhibition above about 35%, passing the limit was not always enough; inconclusive means no clear call, values can overlap the other calls; further: plate controls were buffer without enzyme for full effect and enzyme alone for no effect
* marks the source's active call; other numbers are inactive results; ? = inconclusive. Unless noted, no stated cut-off is given here; in the data, active means inhibition above about 30%; inconclusive means no clear call, values can overlap the other calls; inactive means below that.

SMILES	Anthrax LF inh2	Autofluor counter	BoNT-A LC inh2	BoNT F protease
Clc1cccc(CSc2ncn(-c3ccccc3)n2)c1	0.4	16759*	-0.9	-3.5
CC(C)C1C(C#N)=C(N)Oc2n[nH]c(-c3cccs3)c21 (stereo unspecified)	1.5	3765	-0.2	8.2
CCn1c(SCc2nc3ccccc3[nH]2)nnc1-c1ccncc1	6.2	4858	1.6	-2.4
Cc1ccc(C(=O)C2CCN(CC(=O)Nc3ccc4c(c3)OCCO4)CC2)cc1	-0.1	23981*	0.6	-3.4
COc1ccc(NC(=O)c2cc(-c3cc(F)ccc3OCC3CCCO3)n[nH]2)c(C)c1 (stereo unspecified)	0.3	3780	-0.1	-3.2
Cc1ccc(C(O)c2ncc(-c3ccc(F)cc3)[nH]2)cc1F (stereo unspecified)	3.0	3581	-0.1	-0.4
C=CCn1c(SCc2nc3ccccc3[nH]2)nnc1-c1ccc(OC)cc1	-0.8	20347*	-1.8	-0.9
Cc1ccc(C(=O)Nc2ccc(Br)c(C(F)(F)F)c2)cc1	-1.3	16589*	-1.1	-4.4
Cc1ccc(-n2nc3c(N4CCC(C(=O)NCc5ccccc5C)CC4)nnc(C)c3c2C)cc1	0.9	16178*	-3.8	9.8
Cn1cc(Cc2ccccc2)c(=O)c(Cc2ccccc2)c1	2.3	4166	0.8	1.7
O=C(Oc1ccc(Br)cc1)C1CCN(C2=NS(=O)(=O)c3ccccc32)CC1	0.4	?	-0.3	5.4
COc1cc(N2CCCC2)c(OC)cc1/C=C(/C#N)c1ccc(F)cc1	-5.9	7730	1.1	34.9*
COCCNC(=O)CSc1nc2ccccc2c(=O)n1CCCC(=O)NCc1ccccc1	-3.8	22634*	?	0.8
OCCN(Cc1ccccc1)Cc1ccccc1O	-3.7	3502	1.3	-1.1
O=C(Cn1cnc2c(OCc3ccccc3)ncnc21)NCCc1c[nH]c2ccccc12	-8.7	3178	-0.6	-12.3
Cc1ccc(C)c(CSc2nnc(-c3cccnc3)o2)c1	-2.8	24006*	?	-2.4
CC(=O)Nc1ccc(-c2cc(NC(C)=O)n(-c3ccccc3)n2)cc1	-0.4	5314	0.2	1.1
COc1ccc(NC(=O)CSc2nc3ccc(OC)cc3[nH]2)cc1	-1.9	3514	-0.4	3.4
Cc1cc(C)n2nc(SC(C)C(=O)N3CCC4(CC3)OCCO4)nc2n1 (stereo unspecified)	-1.4	24597*	?	-5.6
CC(=O)c1ccc(NC(=O)CSc2nc(C3CC3)nc3ccccc23)cc1	-4.0	4092	1.9	-16.7
COc1ccc(/C(O)=C(\C#N)c2nc3ccccc3n2C)cc1OC	1.7	21521*	?	5.3
O=C(NCC1CCCO1)C(C(=O)c1ccc(F)cc1)n1ccccc1=O (stereo unspecified)	-1.1	21506*	1.2	2.8
O=C(Nc1ccc(CN2CCOCC2)cc1)c1cccc(F)c1	-0.1	18588*	2.7	0.6
COc1cc(C(=O)Nc2ccccn2)cc(OC)c1OC	-1.5	3979	-0.1	8.6
O=C(c1nsc(Cl)c1Cl)N1CCCCC1	-0.6	20635*	0.3	-0.2
SMILES	Anthrax LF inh2	Autofluor counter	BoNT-A LC inh2	BoNT F protease
CCC(Oc1cc(Cl)ccc1Cl)C(=O)NN1C(=O)C2C3CCC(C3=C(C)C)C2C1=O (stereo unspecified)	-0.3	4726	1.0	35.4*
O=C(c1ccc(-c2ccccc2)cc1)N1CCN(c2ccccc2)CC1	-0.2	4181	-0.6	?
Cc1cccc(C(=O)OCC(=O)NCc2ccc(Cl)cc2)c1	-5.4	2988	0.0	-3.7
COc1ccc(NC(=O)N(C)C[C@@H]2OCc3cn(nn3)CCCC(=O)N([C@@H](C)CO)C[C@H]2C)cc1	-3.3	3385	0.0	3.7
Cc1cc(C)c(C#N)c(Nc2ccccc2)n1	-0.3	21778*	-3.9	-5.8
Nc1ncnc2c1ncn2[C@@H]1O[C@H](C(=O)N[C@H](CO)Cc2ccc(O)cc2)[C@@H](O)[C@H]1O	1.7	5540	-1.0	-4.4
COCCOC(=O)C1=C(C)NC(=O)NC1c1cn(-c2ccccc2)nc1-c1cccs1 (stereo unspecified)	3.6	2902	-0.5	6.3
O=C(NCC1CCCCC1)c1ccc2nc([C@@H]3O[C@H](CO)[C@H](O)[C@H](O)[C@H]3O)[nH]c2c1	-5.7	2962	-0.6	2.6
CC1(C(=O)Nc2ccc3c(c2)OCO3)Cc2c(-c3cccc(C(N)=O)c3)ccnc2O1 (stereo unspecified)	-7.4	2865	-0.2	-0.8
Cc1nn(C)c(Cl)c1NC(=O)OCc1ccc(Cl)cc1Cl	-5.4	23382*	?	-5.8
Cc1ccc(C)n1-n1c(C)nc2scc(-c3ccccc3)c2c1=O	-3.1	21049*	-1.6	-1.7
COc1ccccc1OCc1nc2ccccc2[nH]1	-2.5	17050*	-1.4	-5.2
COc1cccc(Oc2ccc(S(=O)(=O)N3CCOCC3)cc2[N+](=O)[O-])c1	-7.1	5587	-2.6	-19.9
CCOC(=O)c1c(NC(=O)c2ccccc2Br)sc2c1CCc1ccccc1-2	-2.1	22027*	?	3.6
COC(=O)c1cn(CCOc2ccc(C)cc2)c2ccccc12	-2.7	22793*	-1.9	-3.2
Cc1nnc(SCc2ccc(F)cc2Cl)s1	0.1	19791*	-0.4	-2.1
COC(=O)[C@H](Cc1ccccc1)NC(=O)NCc1cccs1	2.4	19692*	9.9	13.5
O=C(c1ccc2c(c1)OCCO2)C1CCN(S(=O)(=O)c2ccccc2F)CC1	-6.8	23887*	?	-1.2
COc1ccccc1-c1c(C)oc2c(CN3CCN(C)CC3)c(O)ccc2c1=O	-2.0	21100*	?	-2.4
CC(C)CC(=O)CN1C(=O)C2(OCCO2)c2ccccc21	1.6	23745*	-1.6	-0.9
CCc1ccc(NC(=O)CSc2nnc(-c3ccccn3)n2C)cc1	-2.8	19708*	1.0	1.9
O=C/C(=C\Nc1ccccn1)c1nc2cc(Cl)ccc2o1	-5.3	3820	0.7	2.2
Cc1cc(C(=O)Nc2ccc3c(c2)CCC3)ccc1[N+](=O)[O-]	?	4341	2.8	-8.0
CC(=O)c1ccc(NC(=O)CN2C(=O)/C(=C/C=C/c3ccccc3)SC2=S)cc1	24.1	3500	46.9*	12.6
COc1ccc(OCC(O)Cn2c(=N)n(CCN3CCCCC3)c3ccccc32)cc1 (stereo unspecified)	-3.3	5171	0.0	-1.9
SMILES	Anthrax LF inh2	Autofluor counter	BoNT-A LC inh2	BoNT F protease
CCc1cc(/C(Cc2ccccn2)=N\O)c(O)cc1O	-1.6	18010*	?	-13.5
NCc1cccc(-n2cccn2)c1	0.4	21167*	?	-1.1
O=C(NCCCSc1ccccc1)c1cnc(Cl)c(Cl)c1	9.2	3581	-0.7	11.8
O=C(N1CCOCC1)N1CCN(Cc2ccccc2)CC1	-11.8	16289*	?	13.2
Cc1cccc(CN2CCN([C@H]3CS(=O)(=O)N[C@@H]3COCc3ccccc3)CC2)c1	-0.5	5674	0.0	-4.9
Cc1nn(CC(=O)NCCCN2CC(C)CC(C)C2)c(=O)c2cccn12 (stereo unspecified)	-0.7	4971	1.1	6.7
Cc1cc(C)c2c(=O)n(CC(=O)Nc3ccc(Cl)cc3)sc2n1	-6.9	3796	47.9*	4.7
